In PubChem BioAssay AID651599 (National Center for Advancing Translational Sciences (NCATS), 2012):
Results filed as inconclusive are left out. Activity calls are given as the source filed them. Calls follow the shape of the dose curve; as a rule, active = well fitted inhibition curve with a large enough effect; inconclusive = small, poorly fitted or top-dose-only effect; inactive = no such curve, though single readings can be large or run the other way.

What follows are compounds tested against Tumor susceptibility gene 101 protein (Homo sapiens) (UniProt Q99816) (assay: qHTS Assay for Iinhibitors of HIV-1 Budding by Blocking the Interaction of PTAP/TSG101: Hit Validation in TR assay). Conditions: Tsg101 binding domain + Texas Red-labeled PTAP peptide, fluorescence polarization, 20 min; series mostly up to 57.5 µM.
Sequence of Tumor susceptibility gene 101 protein (Homo sapiens) (Q99816 whole entry, looked up, the tested form may be a part): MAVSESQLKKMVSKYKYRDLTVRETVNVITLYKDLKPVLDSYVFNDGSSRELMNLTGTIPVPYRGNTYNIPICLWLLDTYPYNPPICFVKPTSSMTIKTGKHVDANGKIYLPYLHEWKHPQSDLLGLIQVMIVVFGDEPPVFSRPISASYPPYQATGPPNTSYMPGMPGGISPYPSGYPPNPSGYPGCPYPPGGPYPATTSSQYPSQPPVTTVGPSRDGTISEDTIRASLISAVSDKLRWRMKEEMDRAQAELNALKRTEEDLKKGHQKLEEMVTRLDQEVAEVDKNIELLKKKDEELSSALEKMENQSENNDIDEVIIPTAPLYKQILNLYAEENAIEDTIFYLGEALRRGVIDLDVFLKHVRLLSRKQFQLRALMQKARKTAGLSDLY
Summary of the method: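 Fluorescence polarization: Tsg101 binding domain (10 uM final) with Texas Red-labelled PTAP peptide (50 nM final) in HEPES pH 7.5, 0.15 M NaCl, Tween 20, EDTA, TCEP; 20 min binding at room temperature after compound addition.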

Potency, inactive:
Nc1cccc2c(O)cc(S(=O)(=O)O)cc12
COc1ccccc1NC(=O)C(C)OC(=O)C1CC(=O)N(c2ccc3c(c2)OCCO3)C1 (centres undefined)
COC(CNC(=O)c1ccc2c3c(onc13)-c1ccccc1C2=O)OC
Cc1ccc(C(=O)Nc2ccc(C(=O)O)cc2)cc1S(=O)(=O)NCc1ccccc1
COc1ccc(CCn2c(=N)c(S(=O)(=O)c3ccc(Cl)cc3)cc3c(=O)n4ccccc4nc32)cc1
O=c1[nH]c(=O)n(-c2cc(Br)c(O)c(Br)c2)cc1Br
COCCCNC(=O)c1ccc2c3c(onc13)-c1ccccc1C2=O
CC(=O)Nc1ccc(N=Cc2c(O)ccc3ccccc23)cc1
CCc1cc(C(=O)Nc2ccc(OC)nc2)sc1C
Nc1ccc2c3c(cccc13)-c1ccccc1-2
CC1(C)Cc2c(C#N)c(SCCC#N)nc(N3CCOCC3)c2CS1
Cc1ccc(N2C(=O)c3cccc4c(N5CCN(C)CC5)ccc(c34)C2=O)c2cccnc12
ClCc1nc2ccccc2n1Cc1ccccc1
C=CCn1c(=N)c(S(=O)(=O)c2ccc(C)c(C)c2)cc2c(=O)n3ccccc3nc21
Cn1c(=O)c2[nH]c(COc3ccccc3)nc2n(C)c1=O
COc1ccc(C(=O)c2sc3nc(C)cc(-c4cccs4)c3c2N)cc1OC
Fc1ccc(C2=CC(c3ccc(Br)o3)n3ncnc3N2)cc1 (centres undefined)
COc1cccc2c1C(=O)c1c(O)c3c(c(O)c1C2=O)C[C@](O)(C(C)=O)C[C@H]3O[C@@H]1C[C@@H](N)[C@@H](O)[C@@H](C)O1
COc1ccc(OC)c(/C=C2\N=C(c3ccccc3)OC2=O)c1
NS(=O)(=O)c1ccc(N=Nc2c[nH]c(=O)c(O)c2)cc1
Oc1ccc2ccc3cccc[n+]3c2c1
COc1ccc(OC)c(NC(=O)CCN2CC(C)CC(C)C2)c1 (centres undefined)
CCCN1C(=O)/C(=C/C=C2\N(CC)c3ccccc3C2(C)C)SC1=S
CN1C(=O)NC(c2ccccc2[N+](=O)[O-])C2=C1CCCC2=O (centres undefined)
C=C1CCN(c2ccc(C(=O)O)cc2[N+](=O)[O-])CC1
COc1cccc(NC(=O)/C(C#N)=C/c2ccc(-c3ccc(C)cc3)o2)c1
O=C(N/N=C/c1ccccc1Cl)c1[nH]c2ccc(Br)cc2c1-c1ccccc1
O=c1nc2c(O)cccn2c2c1c(=O)[nH]c1ccccc12
COc1ccccc1N1C(=O)C2C(C(=O)c3ccccc3)=NN(c3ccc(C)cc3)C2C1=O (centres undefined)
COc1c([N+](=O)[O-])c(=O)n(-c2ccccc2)c2ccccc12
Cc1cc(/C=C2\SC(=S)NC2=O)c(C)n1-c1ccccc1
CCCCNc1c2c3c(cccc3n(C)c1=O)C(=O)c1ccccc1-2
Clc1ccc(C2=CC(c3ccco3)n3ncnc3N2)cc1 (centres undefined)
Cc1cccc(NC(=S)NCCC(c2ccccc2)c2ccccc2)c1
Cc1nc(Nc2ccc(S(=O)(=O)N3CCCCC3C)cc2)c2nnn(Cc3ccccc3)c2n1 (centres undefined)
CC1CCN(c2ccc3c(c2)S(=O)(=O)c2ccccc2C3=O)CC1
CN1CC=C2C(C#N)=C(N)C(C#N)(C#N)C(Cc3ccccc3)C2C1 (centres undefined)
CC(=O)N1c2ccccc2C(=O)C1N1CCCCC1 (centres undefined)
Cc1nn(-c2ccccc2)c(N2CCCC2)c1/C=C1\N=C(c2ccc(F)cc2)OC1=O
